The values that follow come from PubChem BioAssay AID463173 (ICCB-Longwood Screening Facility, Harvard Medical School, 2010).

Structures are written as SMILES. In all, about 52,000 compounds went through this assay and about 4,300 (8.3%) were called active. No stated cut-off is given here; in the data, active means survival mostly below about 52% (no sharp cut-off); inactive means mostly above about 56%. The sample as a whole holds a higher share of actives than the screen did.

The assay deals with DeltatarO mutant. Description: S. aureus survival, RN4220 and DeltatarO strains – OD600, teichoic acid synthesis inhibitors, primary screen (AID 463173). Conditions: S. aureus RN4220 wild type/DeltatarO growth, OD600, 18 h, hits give low values, screened at 18.75 µg/mL (by protocol).
As to `Cc1cccc(C(=O)NC(c2n[nH]c(=S)n2C)C(C)C)c1` (stereo not given), the survival is 111% (inactive).

On to `Nc1c(C(=O)Nc2ccc(C(F)(F)F)cc2)sc2nc(-c3cccs3)ccc12`, for which the survival was 70% (inactive).

As for `CC(C(=O)NC1CC1)N1CCC(N2CCCCC2)CC1` (stereo not given), the survival was 98% (inactive).

As to `Cc1ccc2oc3c(c(=O)c2c1)C1(C(=O)N(C)c2ccccc21)N(CCCO)C3=O` (stereo not given), the survival was 51% (active).

As for `CCN(CC)CCCNC(=O)CSc1nc2nc(C)c(Cc3c(F)cccc3Cl)c(C)n2n1`, the survival is 146% (inactive).

With `CC(C)c1nnc(N2C(=O)c3oc4ccccc4c(=O)c3C2c2cccc(O)c2)s1` (stereo not given), the survival was 62% (inactive).

Turning to `O=C(NCc1ccccc1)c1nc(S(=O)(=O)Cc2ccc(F)cc2)ncc1Cl`, the survival is -6% (active).

As to `CC(=O)Nc1cccc(NC(=O)CCn2cnc3cc(C)c(C)cc32)c1`, the survival is 62% (inactive).

In the case of `Clc1ccc(CNc2cc(-c3ccccc3)nc3nncn23)cc1`, the survival was 50% (inactive).

In the case of `O=C(CSc1nnc(-c2ccc(F)cc2)o1)N1CCCc2ccccc21`, the survival was 72% (inactive).

On to `CCOc1ccccc1NC(=O)C1=C(C)Nc2ncnn2C1c1sccc1C` (stereo not given), for which the survival is 92% (inactive).

Turning to `CCOc1ccc(NC(=O)CSc2nc3c(oc4ccccc43)c(=O)n2-c2ccccc2C)cc1`, the survival is 79% (inactive).

`CC(C)CN(CC(C)C)c1nc(-c2ccc(Cl)cc2)nc2ccccc12`: the survival was -1% (active).

On to `Cc1nc2nncn2c(N2CCN(c3ccccc3)CC2)c1C`, for which the survival was 83% (inactive).

Turning to `Fc1ccc(N2CCN(c3ncnc4[nH]ncc34)CC2)cc1`, the survival is 95% (inactive).

Consider `Cc1ccc(S(=O)(=O)c2nc(S(=O)(=O)c3ccc(C)cc3)c(NCCCOC(C)C)s2)cc1`, for which the survival is 75% (inactive).

Turning to `O=c1oc2ccccc2cc1-c1nc(-c2cccc(Cl)c2)cs1`, the survival was 102% (inactive).

`CN(C(=O)c1nn(C)c2c1COc1ccccc1-2)c1cccc(C(F)(F)F)c1`: the survival was 81% (inactive).

Take `CCc1ccc(-n2nc3ccc(NC(=O)c4cc(Cl)c(OC)c(Cl)c4)cc3n2)cc1`: the survival is 83% (inactive).

For the molecule `Cc1ccc(C)c2c(N)c3c(nc12)CCCCC3`, the survival is 96% (inactive).

For `CC(=O)Nc1ccc2nc(SCc3ccccc3)sc2c1`, the survival is 63% (inactive).

`COc1ccc(C(=O)Nc2nc(-c3ccc(Br)cc3)ns2)cc1`: the survival was 58% (active).

For `CCOC(=O)c1cccc(Nc2c3c(nc4ccccc24)CCC3)c1`, the survival is 68% (inactive).

For the molecule `O=C1OCCC1Sc1nc2ccccc2n1Cc1ccccc1` (stereo not given), the survival was 73% (active).

In the case of `O=C(CSc1nc(=O)[nH]c2c1CCC2)NCc1ccc(Cl)cc1`, the survival is 67% (inactive).

Take `CCN(CC)C(=O)C1CCN(Cc2ccccc2F)CC1`: the survival is 99% (inactive).

`Cc1ccc(C)c(N2CCN(c3ncnc4onc(C)c34)CC2)c1`: the survival was 90% (inactive).

`O=C(Cn1c(SCCOc2ccccc2Cl)nc2ccccc21)N1CCCCC1`: the survival was 34% (active).

`Cc1nnc(N(C)C(=O)CNC(=O)c2ccccc2)s1`: the survival is 75% (inactive).

In the case of `COc1ccc(Oc2nc3c(c(=O)n(C)c(=O)n3C)n2Cc2ccccc2Cl)cc1`, the survival was 54% (inactive).

Consider `CCCCC(=O)Nc1nnc(S(=O)(=O)N(C)Cc2ccccc2)s1`, for which the survival is 91% (inactive).

For the molecule `COc1ccc(/C=C(\NC(=O)c2ccccc2)C(N)=O)cc1`, the survival is 79% (inactive).

As to `O=C(NCc1ccc(Cl)cc1)c1cnc2sc(N3CCCC3)nn2c1=O`, the survival is 72% (inactive).

In the case of `CCn1c(SCc2ccccc2C)nc(=O)c2c(C(=O)OC)cc(C3CC3)nc21`, the survival is 71% (inactive).

Turning to `COc1ccc(CCNc2nc3ccccc3c3nc(-c4cccc(C)c4)nn23)cc1OC`, the survival is 20% (active).

For `COc1ccc(Cl)cc1NC(=O)CSc1ccc(-c2sc(C)nc2C)nn1`, the survival is 105% (inactive).

Consider `Cc1c(NC(=O)Nc2ccccc2C(F)(F)F)c(=O)n(-c2ccccc2)n1C`, for which the survival is 92% (inactive).

As to `COc1ccc(-n2c(-c3ccc(C)cc3)cc3c2CC(C)(C)CC3=O)cc1Cl`, the survival was 80% (inactive).

As for `Cc1ccc(OC(=O)c2ccc3snnc3c2)cc1`, the survival is 115% (inactive).

With `Cc1ccc(N2CC(NC(=O)c3cc4ccccc4o3)CC2=O)cc1` (stereo not given), the survival is 99% (inactive).

As for `COc1ccc(Cl)cc1NC(=O)CSc1nc2ccccc2nc1N1CCCCC1`, the survival is 27% (active).

In the case of `Cc1cc(O)c(-c2ccnc3cc(-c4ccccc4)nn23)cc1Cl`, the survival is 114% (inactive).

Turning to `COc1ccc(S(=O)(=O)Nc2cc(-c3cn4cccc(C)c4n3)ccc2C)cc1C`, the survival was 53% (active).

For `COc1cccc(-c2nc3c(C#N)c[nH]n3c2NC2CCCC2)c1OC`, the survival was 64% (active).

Regarding `Cn1nnnc1SCCCNCc1cccc(OCc2ccc(F)cc2)c1`, the survival was 115% (inactive).

On to `CSc1ccc(CCNC(=O)C(C)n2nc(C)c3c(C)n(-c4ccccc4)nc3c2=O)cc1` (stereo not given), for which the survival is 46% (active).

For the molecule `CC1=NN(C(=O)c2ccccc2)C(C)(O)C1(C)C` (stereo not given), the survival was 98% (inactive).

Consider `Fc1ccc(Nc2c(-c3ccco3)nc3ccccn23)cc1`, for which the survival was 53% (inactive).

As for `COc1ccccc1CNC(=O)C1CCN(S(=O)(=O)c2cn(C)cn2)CC1`, the survival is 0% (active).

Regarding `COc1ccc(CNC(=O)c2cc3c(=O)[nH]c4ccc(C)cc4c3s2)c(OC)c1`, the survival is 44% (active).

For `Cc1ccc(-n2nc(C)c3nc(CCC(=O)Nc4cccc(F)c4)c(=O)n(C)c32)cc1`, the survival is -5% (active).

In the case of `COc1ccc(CC(=O)Nc2ccc(-c3nc4ccccc4s3)c(C)c2)cc1OC`, the survival was 37% (active).

Consider `Cc1cccc(Cn2cc(S(=O)(=O)c3cccc(C)c3)c(=O)c3cc(F)c(N4CCOCC4)cc32)c1`, for which the survival was 76% (inactive).

For `Cc1cccc(N(CC(=O)NCCc2ccccc2)S(=O)(=O)c2ccccc2)c1C`, the survival is 56% (active).

Regarding `O=C(NCc1cccc(F)c1)c1ccc(CS(=O)c2ccccc2Cl)o1` (stereo not given), the survival was 68% (inactive).

As to `CCOC(=O)c1ccc(NC(=O)CSc2c(C(C)C)cnc3c2c(=O)n(C)c(=O)n3C)cc1`, the survival is 107% (inactive).

As to `Cc1ccc2oc(C(=O)Nc3ccc(S(=O)(=O)Nc4ncccn4)cc3)cc(=O)c2c1`, the survival was 70% (inactive).

For `CCN(C(=O)Cn1c(=O)n(Cc2ccccc2)c(=O)c2c1c1cc(OC)ccc1n2C)c1ccccc1`, the survival is 84% (inactive).

In the case of `Cc1cccc(C(=O)N(Cc2ccco2)Cc2ccccc2F)c1`, the survival was 102% (inactive).

Regarding `Cc1ccc(NC(=O)CSc2nc3ccccc3nc2Cc2ccccc2F)cc1F`, the survival was 107% (inactive).

As to `Cc1nc2ccn(Cc3ccco3)c(=O)c2cc1C(=O)NCc1ccc(Cl)cc1`, the survival is 47% (active).

In the case of `COc1ccc(N2C(=O)CS(=O)(=O)C23C(=O)N(Cc2ccccc2F)c2ccccc23)cc1Cl` (stereo not given), the survival was 75% (inactive).

Regarding `COc1ccc2cc(C#N)c(N3CCCN(C(=O)/C=C/C(=O)O)CC3)nc2c1`, the survival is 105% (inactive).

Consider `CN(c1ccc(F)cc1)S(=O)(=O)N1CCCC(C(=O)NCc2ccccc2Cl)C1` (stereo not given), for which the survival is 81% (inactive).

On to `COc1ccc(-c2nc(CS(=O)(=O)CC(=O)NCCc3ccc(C)cc3)c(C)o2)cc1`, for which the survival is 85% (inactive).

Consider `CC(C)OC(=O)c1cccc(NC(=O)Cn2nnc3sc4c(c3c2=O)CCCC4)c1`, for which the survival was 75% (inactive).

On to `O=C(CCS(=O)(=O)c1cccc2nonc12)Nc1ccc(F)cc1F`, for which the survival was 124% (inactive).

In the case of `Cc1cc(C)c2sc(NC(=O)c3ccc(S(=O)(=O)N4CCCC4)cc3)nc2c1`, the survival was 37% (active).

With `Cc1ccc(-n2nc(C)c3c(C(=O)Nc4ccccc4C(F)(F)F)cc(C)nc32)cc1`, the survival is 95% (inactive).

Take `O=S(=O)(NCCc1ccccc1)c1ccc(N2CCCCS2(=O)=O)cc1`: the survival was 52% (active).

With `COc1ccc(-n2cc(C(=O)OCc3ccc(F)c(F)c3)c3ccccc3c2=O)cc1`, the survival is 98% (inactive).

In the case of `Cc1ccc(O)c(NC(=O)CCSc2nc(-c3ccco3)cc(C(F)(F)F)n2)c1`, the survival was 28% (active).

As to `CCOc1ccc(NC(=O)CSc2ncc3c(n2)-c2cc(Cl)ccc2N(C)S3(=O)=O)cc1`, the survival was 0% (active).

For `Cc1ccccc1C(=O)Nc1nnc(S(=O)(=O)N2CCc3ccccc32)s1`, the survival was 95% (inactive).

For the molecule `CCOC(=O)c1nc(Nc2ccc(C(=O)OC(C)C)cc2)c2ccccc2n1`, the survival was 68% (inactive).

In the case of `CCOc1ccc(NC(=O)Cn2cc(C(=O)c3ccc(C)c(C)c3)c(=O)c3cc4c(cc32)OCCO4)cc1`, the survival was 62% (inactive).

As for `COc1ccc(-c2cc(C(F)(F)F)n3nc(C(=O)Nc4ccccc4SC)cc3n2)cc1OC`, the survival is 148% (inactive).

As to `CCOC(=O)CSc1nnc2n(-c3ccccc3)c(=O)c3c4c(sc3n12)COC(C(C)C)C4` (stereo not given), the survival is 74% (inactive).

Regarding `CC(=O)Nc1ccc(S(=O)(=O)NCC2CCC(C(=O)NCCN(CC(C)C)CC(C)C)CC2)cc1` (stereo not given), the survival was 61% (inactive).

In the case of `CC1CCN(C(=O)c2cnn(-c3cccc(Cl)c3)c2C2CCN(C(=O)OC(C)(C)C)CC2)CC1`, the survival is 78% (inactive).

Consider `CC(C)COC(=O)Nc1ccc2c(c1)OCO2`, for which the survival was 62% (inactive).

For the molecule `CCn1cc(C(=O)NCCCOC)c(=O)c2cc(S(=O)(=O)N3CCCC3)ccc21`, the survival is 92% (inactive).

For the molecule `CC(=O)Nc1ccc(NC(=O)C2CCN(S(=O)(=O)c3ccc4c(c3)CCCC(=O)N4)CC2)cc1`, the survival was 85% (inactive).

Consider `COc1ccc(CC(NC(C)=O)C(=O)N2CCN(C(=O)Nc3ccc(C#N)cc3)CC2)cc1` (stereo not given), for which the survival is 99% (inactive).

Regarding `Cc1ccc(-n2ncc(C(=O)NCCCN3CCc4ccccc4C3)c2C2CCN(C(=O)OC(C)(C)C)CC2)cc1C`, the survival is 73% (inactive).

`COc1ccc(-n2c(C)nnc2SCc2nc(-c3ccc(OC)c(OC)c3)no2)cc1`: the survival is 71% (inactive).

`CS(=O)(=O)N(Cc1ccccc1)c1ccc(C(=O)Nc2ccc(Cl)cc2)cc1`: the survival is 145% (inactive).

Consider `COc1cc2c(=O)c(S(=O)(=O)c3ccc(F)cc3)cn(Cc3ccccc3C)c2cc1OC`, for which the survival was 55% (inactive).

For `CC(C)Nc1nc2c(S(=O)(=O)c3cccc(Cl)c3)nnn2c2ccsc12`, the survival was 70% (inactive).

As to `CCOc1ccc(NC(=O)c2cc(S(=O)(=O)NC3CCCC3)ccc2F)cc1`, the survival was 86% (inactive).
